Source: PubChem BioAssay (Tox21)
Where “and” joins values, the source holds several entries; their conditions need not be identical. Identical values can stand only once. Records with an inconclusive call do not appear. Calls of active or inactive are those of the source. Unless noted, the call rests on the fitted dose curve; in most records, active means well fitted curve in the direction sought with a large enough effect in the repeat runs; inconclusive means weak or mixed curves; inactive means no such curve, though single readings can be large; an effect the other way counts as inactive or inconclusive.

How the values were obtained:
[1] = qHTS assay to identify small molecule agonists of H2AX (AID 1224845; active means well fitted activation curve with a large enough effect in the signal ratio in the repeat runs, not every such curve was filed as active; the % refers to the signal ratio)
Procedure, shortened: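 Wild-type CHO-K1 cells plated overnight, then exposed 3 hr at 37C to compounds at 15 concentrations (0.76% DMSO). Lysed, then HTRF anti-pH2AX(S139)-cryptate/anti-H2AX-d2 detection after 24 hr at room temperature; emissions 665 and 620 nm.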

[2] = qHTS assay to identify small molecule agonists of the hypoxia (HIF-1) signaling pathway (AID 1224846; active means well fitted activation curve with a large enough effect in the signal ratio in the repeat runs, not every such curve was filed as active; the % refers to the signal ratio)
Procedure, shortened: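 ME-180 HRE-bla reporter cells; compounds in DMSO, 17 h at 37C; read-out beta-lactamase via CCF4-AM FRET.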

[3] = qHTS assay to identify small molecule agonists of H2AX - cell viability counter screen (AID 1224847; calls by dose curve; further: top concentration of the series differs between compounds; nearly all actives have a fitted effect of over 30% in size)
Procedure, shortened: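 Quantitative HTS viability measurement: CHO-K1 wild-type cells in serum (10% FBS) medium, short 3 hr drug exposure at 37C with 0.76% DMSO, CellTiter-Glo luminescent detection.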

[4] = qHTS RealTime-Glo MT Cell Viability Assay in HepG2 cells - 24 hour (AID 1224867); further: nearly all actives have a fitted effect of over 50% in size
Procedure, shortened: (§1)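 Viability was tracked continuously by NanoLuc luminescence from prosubstrate reduced by living HepG2 cells, at successive time points over 40 h of compound exposure. Cells with reagent were preincubated 5 h at 37 °C before compound addition.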

[5] = qHTS RealTime-Glo MT Cell Viability Assay in HEK293 cells - 32 hour (AID 1224868); further: top concentration of the series differs between compounds; nearly all actives have a fitted effect of over 50% in size
Procedure, shortened: (§2)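 Viability tracked continuously by luminescence as live cells reduce a prosubstrate for NanoLuc; HEK293 cells preincubated 5 h, compound-treated at 37 C, and read at 0, 8, 16, 24, 32 and 40 h.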

[6] = A CellTox Green Cytotoxicity Assay to monitor cytotoxicity in HEK293 cells - 0 hour (AID 1224869); further: nearly all actives have a fitted effect of over 50% in size
Procedure, shortened: (§3)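 Real-time, in one plate: 600 HEK293 cells/well with dead-cell DNA dye, pinned compound after 5 h, 37 C incubation over 40 h; viable cells give no appreciable fluorescence.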

[7] = qHTS RealTime-Glo MT Cell Viability Assay in HepG2 cells - 40 hour (AID 1224870); further: nearly all actives have a fitted effect of over 50% in size
Procedure, shortened: (§4)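 HepG2 cells mixed with RealTime-Glo MT reagents (NanoLuc plus cell-permeant prosubstrate) were seeded at 600 cells/well, incubated 5 h at 37 C/5% CO2, then pinned with compounds in DMSO; nonlytic luminescence tracked viability during 40 h treatment.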

[8] = A CellTox Green Cytotoxicity Assay to monitor cytotoxicity in HEK293 cells - 40 hour (AID 1224871); further: nearly all actives have a fitted effect of over 45% in size
Procedure, shortened: as §3

[9] = qHTS RealTime-Glo MT Cell Viability Assay in HEK293 cells - 16 hour (AID 1224872)
Procedure, shortened: as §2

[10] = qHTS RealTime-Glo MT Cell Viability Assay in HepG2 cells - 8 hour (AID 1224873); further: nearly all actives have a fitted effect of over 55% in size
Procedure, shortened: as §4

[11] = qHTS RealTime-Glo MT Cell Viability Assay in HEK293 cells - 40 hour (AID 1224874); details: RealTime-Glo luminescence; max response: stronger effect = lower value; further: nearly all actives have a fitted effect of over 50% in size
Procedure, shortened: (§5)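 Kinetic, non-lysing viability readout. Seed HEK293 (600/well) with reagent, incubate 5 h at 37 C/5% CO2, pin 23 nL compound in DMSO, incubate at 37 C, read luminescence at 0, 8, 16, 24, 32, 40 h.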

[12] = A CellTox Green Cytotoxicity Assay to monitor cytotoxicity in HepG2 cells - 16 hour (AID 1224876); further: nearly all actives have a fitted effect of over 45% in size
Procedure, shortened: (§6)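 Cytotoxicity was tracked as dead-cell DNA fluorescence in HepG2 cells treated with test compounds at 37 C; each time-point value comes from one kinetic series spanning 0, 8, 16, 24, 32 and 40 h.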

[13] = qHTS RealTime-Glo MT Cell Viability Assay in HepG2 cells - 32 hour (AID 1224877); further: nearly all actives have a fitted effect of over 55% in size
Procedure, shortened: as §1

[14] = A CellTox Green Cytotoxicity Assay to monitor cytotoxicity in HepG2 cells - 24 hour (AID 1224878); further: nearly all actives have a fitted effect of over 45% in size
Procedure, shortened: as §6

[15] = A CellTox Green Cytotoxicity Assay to monitor cytotoxicity in HepG2 cells - 40 hour (AID 1224879); further: nearly all actives have a fitted effect of over 40% in size
Procedure, shortened: as §6

[16] = qHTS RealTime-Glo MT Cell Viability Assay in HEK293 cells - 0 hour (AID 1224880); further: top concentration of the series differs between compounds; nearly all actives have a fitted effect of over 45% in size
Procedure, shortened: as §5

[17] = A CellTox Green Cytotoxicity Assay to monitor cytotoxicity in HEK293 cells - 32 hour (AID 1224881); further: nearly all actives have a fitted effect of over 40% in size
Procedure, shortened: as §3

[18] = A CellTox Green Cytotoxicity Assay to monitor cytotoxicity in HEK293 cells - 24 hour (AID 1224875)
Procedure, shortened: as §3
On the % scale 0 is the no-effect control and ±100 the full control effect.

CC[N+](CC)(CC(=O)Nc1c(C)cccc1C)Cc1ccccc1
inactive: Potency [1] | outcome [2] | Potency [3] | Potency [4] | Potency [5] | Potency [6] | Potency [7] | Potency [8] | Potency [9] | Potency [10] | max response [11] -15.4% and 1.42% | Potency [12] | Potency [13] | Potency [14] | Potency [15] | Potency [16] | Potency [17]

COc1c2ccoc2cc2oc(=O)ccc12
inactive: Potency [1] | outcome [2] | Potency [3] | Potency [4] | Potency [5] | Potency [6] | Potency [7] | Potency [8] | Potency [9] | Potency [10] | max response [11] -25.5% and -38.4% | Potency [12] | Potency [13] | Potency [14] | Potency [15] | Potency [16] | Potency [17]

CCOC(=O)CC(=O)OCC
inactive: Potency [1] | outcome [2] | Potency [3] | Potency [4] | Potency [5] | Potency [6] | Potency [7] | Potency [8] | Potency [9] | Potency [10] | max response [11] 5.3% and 0.825% | Potency [18] | Potency [12] | Potency [13] | Potency [14] | Potency [15] | Potency [16] | Potency [17]

Cc1ccc(C)c(S(=O)(=O)O)c1
inactive: Potency [1] | outcome [2] | Potency [3] | Potency [4] | Potency [5] | Potency [6] | Potency [7] | Potency [8] | Potency [9] | Potency [10] | max response [11] 6.87% and -2.89% | Potency [18] | Potency [12] | Potency [13] | Potency [14] | Potency [15] | Potency [16] | Potency [17]

O=C1C(N(CO)C(=O)NCO)N(CO)C(=O)N1CO (stereo unspecified)
inactive: Potency [1] | outcome [2] | Potency [3] | Potency [4] | Potency [5] | Potency [6] | Potency [7] | Potency [8] | Potency [9] | Potency [10] | max response [11] 0.683% and 1.21% | Potency [12] | Potency [13] | Potency [14] | Potency [15] | Potency [16] | Potency [17]

C[Si](C)(C)N[Si](C)(C)C
inactive: Potency [1] | outcome [2] | Potency [3] | Potency [4] | Potency [5] | Potency [6] | Potency [7] | Potency [8] | Potency [9] | Potency [10] | max response [11] 2.88% and 0.469% | Potency [18] | Potency [12] | Potency [13] | Potency [14] | Potency [15] | Potency [16] | Potency [17]

OCC(CO)(CO)CO
inactive: Potency [1] | outcome [2] | Potency [3] | Potency [4] | Potency [5] | Potency [6] | Potency [7] | Potency [8] | Potency [9] | Potency [10] | max response [11] 2.43% and 2.9% | Potency [18] | Potency [12] | Potency [13] | Potency [14] | Potency [15] | Potency [16] | Potency [17]

CC(C)c1ccc(C(C)C)cc1
inactive: Potency [1] | outcome [2] | Potency [3] | Potency [4] | Potency [5] | Potency [6] | Potency [7] | Potency [8] | Potency [9] | Potency [10] | max response [11] 6.04% and 0.0055% | Potency [12] | Potency [13] | Potency [14] | Potency [15] | Potency [16] | Potency [17]

Cc1ccncc1
inactive: Potency [1] | outcome [2] | Potency [3] | Potency [4] | Potency [5] | Potency [6] | Potency [7] | Potency [8] | Potency [9] | max response [11] 1.94% and -1.5% | Potency [18] | Potency [12] | Potency [13] | Potency [14] | Potency [15] | Potency [16] | Potency [17]

CC(=O)C(C)C
inactive: Potency [1] | outcome [2] | Potency [3] | Potency [4] | Potency [5] | Potency [6] | Potency [7] | Potency [8] | Potency [9] | max response [11] 9.65% | Potency [18] | Potency [12] | Potency [13] | Potency [14] | Potency [15] | Potency [16] | Potency [17]

C=CC(=O)NCOCCCC
inactive: Potency [1] | outcome [2] | Potency [3] | Potency [4] | Potency [5] | Potency [6] | Potency [7] | Potency [8] | Potency [9] | max response [11] 1.11% and 4.5% | Potency [18] | Potency [12] | Potency [13] | Potency [14] | Potency [15] | Potency [16] | Potency [17]

CCCCCCCCO
inactive: Potency [1] | outcome [2] | Potency [3] | Potency [4] | Potency [5] | Potency [6] | Potency [7] | Potency [8] | Potency [9] | max response [11] 2.5% and 9.18% | Potency [18] | Potency [12] | Potency [13] | Potency [14] | Potency [15] | Potency [16] | Potency [17]

COc1ccc([C@@H]2CC(=O)c3c(O)cc(O[C@@H]4O[C@H](CO[C@@H]5O[C@@H](C)[C@H](O)[C@@H](O)[C@H]5O)[C@@H](O)[C@H](O)[C@H]4O)cc3O2)cc1OC
inactive: Potency [1] | outcome [2] | Potency [3] | Potency [4] | Potency [5] | Potency [6] | Potency [7] | Potency [8] | Potency [9] | Potency [10] | max response [11] 14.9% and 7.9% | Potency [18] | Potency [12] | Potency [13] | Potency [14] | Potency [15] | Potency [16] | Potency [17]
